Screens (PubChem BioAssay)
This is a sample that favours compounds with a hit; in the whole collection about 1.5% have one here.
WRN helicase inh: blocks human WRN helicase | WRN helicase unwinding, fluorescent forked duplex, kinetic | Potency, µM (series often up to 114 µM), inactives show at the highest dose activity change, negative = inhibition, usual class: inhibitors | 0.46% of 360,000 active | Q14191; also: potency is read from the fitted curve at half-maximal effect; % is scaled to controls: 0 for no effect and ±100 for the full control effect; nearly all actives have a fitted effect of over 55% in size
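Fluorescence dequenching readout, ex 525 nm/em 598 nm, kinetic mode: forked duplex DNA (100 nM final) with adjacent fluorophore and quencher unwound by WRN (20 nM final) with 2 mM ATP. Compound preincubation 15 min, room temperature.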
FEN1 inhibitor: blocks human flap endonuclease 1; P39748; Recombinant FEN1 flap cleavage, fluorescence, 15 min; Potency, µM (highest dose often 114 µM), without a hit: at the highest dose activity change, negative = inhibition, usual class: inhibitors; 0.35% of 390,000 active; also: potency is read from the fitted curve at half-maximal effect; % is scaled to controls: 0 for no effect and ±100 for the full control effect; nearly all actives have a fitted effect of over 65% in size
Target sequence (P39748 whole entry, looked up): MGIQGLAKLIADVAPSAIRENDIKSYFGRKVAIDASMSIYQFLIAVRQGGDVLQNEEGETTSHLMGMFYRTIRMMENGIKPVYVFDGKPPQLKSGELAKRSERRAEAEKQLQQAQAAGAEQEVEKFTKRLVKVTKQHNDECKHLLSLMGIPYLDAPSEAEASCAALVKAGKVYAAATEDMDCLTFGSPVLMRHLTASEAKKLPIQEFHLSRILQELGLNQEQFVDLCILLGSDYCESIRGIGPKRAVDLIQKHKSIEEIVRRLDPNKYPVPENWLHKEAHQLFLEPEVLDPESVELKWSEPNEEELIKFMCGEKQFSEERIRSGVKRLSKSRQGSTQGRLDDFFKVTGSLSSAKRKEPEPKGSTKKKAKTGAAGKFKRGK
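Concentration–response screening of FEN1 (10 nM): 15 min compound preincubation at room temperature, reaction started with 50 nM substrate and read at 0 and 15 min. Corrected, normalized data were fitted by a four-parameter Hill equation.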
TDP1 block: inhibitors of human tyrosyl-DNA phosphodiesterase TDP1; 0.28% of 350,000 active; Potency, µM (highest dose often 130 µM), for inactives: top-dose activity change, negative = inhibition, actives largely listed as inhibitors; Q9NUW8; recombinant TDP1, AlphaScreen DNA substrate cleavage; also: potency is read from the fitted curve at half-maximal effect; % is scaled to controls: 0 for no effect and ±100 for the full control effect; nearly all actives have a fitted effect of over 40% in size
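AlphaScreen read-out: signal falls as enzyme removes the 3' tyrosine-FITC from a 5'-biotinylated DNA oligo (15 nM, 5 min, RT). Enzyme was E. coli-made recombinant Tdp1 at 1 nM, exposed to compound for 15 min beforehand; beads 10 ug/ml, 10 min.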
Tb PFK inh-1: inhibitors of T. brucei phosphofructokinase | O15648 | 0.17% of 330,000 active | T. brucei PFK, ADP-Glo luminescence | Potency, µM (series often up to 57.5 µM), inactives show top-dose activity, negative = inhibition, actives largely listed as inhibitors | AID 485367;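 also: potency is read from the fitted curve at half-maximal effect; 0% = uninhibited 1x PFK enzyme wells and -100% = no-enzyme wells; nearly all actives have a fitted effect of over 60% in size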
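Compounds were pin-transferred as a titration series up to 57 uM into substrate buffer (0.5 mM F6P, 0.1 mM ATP, pH 8.0), then 1.25 nM PFK was added and reactions ran 45 min before ADP-Glo detection.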
Tb PGK inh: inhibitors of T. brucei phosphoglycerate kinase. 0.043% of 380,000 active. PGK/GAPDH coupled, Kinase-Glo luminescence, 60 min. Potency, µM (titrated, usually from 57.5 µM), for inactives: at the highest dose activity change, negative = inhibition, most hits filed as inhibitors. P07378; also: potency is read from the fitted curve at half-maximal effect; % is scaled to controls: 0 for no effect and ±100 for the full control effect; nearly all actives have a fitted effect of over 60% in size
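Luminescent ATP detection (Kinase-Glo Plus) follows a 60-minute room-temperature incubation, with wells lacking PGK as controls. Buffer: 100 mM TEA (pH 7.6), 5 mM MgCl2, 0.01% Tween-20. Coupling enzyme GAPDH (100 nM final) supplies unstable 1,3-BPG in-well.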
PI5P4K alpha inh: PI5P4K alpha (human) kinase inhibition | P48426 | PI5P4Kalpha enzyme, ADP-Glo luminescence, 60 min; active compounds read low | max response, % | 1.2% of 330,000 active; active = max response of -50% or lower; inconclusive = between -30% and -50%; inactive = -30% or higher; also: value at the top dose of about 77 µM; % is scaled to controls: 0 for no effect and ±100 for the full control effect
Target sequence (P48426 whole entry, looked up): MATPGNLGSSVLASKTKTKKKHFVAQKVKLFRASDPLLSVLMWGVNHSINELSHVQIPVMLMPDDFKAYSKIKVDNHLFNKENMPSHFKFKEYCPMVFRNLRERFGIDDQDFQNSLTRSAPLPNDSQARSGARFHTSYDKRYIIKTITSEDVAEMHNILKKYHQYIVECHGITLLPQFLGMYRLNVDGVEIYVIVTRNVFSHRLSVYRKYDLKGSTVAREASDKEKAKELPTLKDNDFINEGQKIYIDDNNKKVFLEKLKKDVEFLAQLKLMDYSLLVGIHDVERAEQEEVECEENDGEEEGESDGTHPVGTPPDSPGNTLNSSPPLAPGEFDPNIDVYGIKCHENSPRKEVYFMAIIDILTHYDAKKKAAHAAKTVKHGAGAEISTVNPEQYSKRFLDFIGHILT
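Compounds were pin-transferred onto PI5P4Kalpha and substrate in HEPES pH 7.4 buffer with EGTA, CHAPS and 5% DMSO. ATP (5 microM final) started the reaction, which ran 60 minutes at room temperature before ADP-Glo detection.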
TbPFK ATP: inhibits T. brucei PFK measured by ATP depletion | Tb PFK enzyme, ATP depletion, Kinase-Glo Plus luminescence | shares compounds with Tb PFK inh-1 | 47% of 1,100 active | Potency, µM (doses to about 57.5 µM), for inactives: top-dose inhibition | AID 504636; calls by dose curve; also: potency is read from the fitted curve at half-maximal effect; nearly all actives have a fitted effect of over 60% in size
Tb PFK inh-2: T. brucei PFK enzyme inhibition, hit validation. purified T. brucei PFK, ADP-Glo luminescence, 45 min. shares compounds with Tb PFK inh-1. 41% of 1,100 active. Potency, µM (series often up to 57.5 µM), inactives show top-dose activity change, negative = inhibition, most hits filed as inhibitors;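 also: potency is read from the fitted curve at half-maximal effect; plate controls were full PFK enzyme control for no effect and no enzyme control for full effect; nearly all actives have a fitted effect of over 60% in size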
Starred values were filed as active, the others as inactive; i = inactive; ? = inconclusive; . = not tested or not shown; [ ] = another dose, or the depositor's remark. Unless noted, calls follow the shape of the dose curve; as a rule, active = well fitted curve in the direction sought with a large enough effect; inconclusive = small, poorly fitted or top-dose-only effect, or another doubt; inactive = no such curve, though single readings can be large; an effect the other way counts as inactive or inconclusive.

SMILES	WRN helicase inh	FEN1 inhibitor	TDP1 block	Tb PFK inh-1	Tb PGK inh	PI5P4K alpha inh	TbPFK ATP	Tb PFK inh-2
CCOC(=O)N1CCC(NC(=O)CCC(=O)N2CCOc3ccc(Cl)cc32)CC1	-8%	-3%	-5%	?	i	7	?	-21%
O=C(CSc1n[nH]c(=O)n1C1CC1)Nc1ccc(F)c(Cl)c1	-11%	-11%	1%	?	5%	2	?	?
C=CC=O	.	.	-3%	.	.	.	.	.
O=C(O)c1ccc(NCc2cccc(Br)c2)cc1	0%	-4%	1%	21µM*	-4%	-7	12µM*	24µM*
CC1=CC(=O)C2=C(C)C[C@@H](O)[C@@H]3[C@@H](OC(=O)[C@H]3C)[C@H]12	.	.	14%[21 µM]	.	.	.	.	.
Cc1c(Nc2cc(Cl)c3nonc3c2[N+](=O)[O-])c(=O)n(-c2ccccc2)n1C	-10%[57.1 µM]	-1%	-1%	?	1%	1	?	?
COc1ccc(/C=N\NC(=O)C2COc3ccccc3O2)cc1O (centres undefined)	-2%	-8%	8%	13µM*	i	-6	8.5µM*	12µM*
CN1C(=O)C(=Cc2ccccc2OCc2ccc(Cl)cc2)C(=O)N(C)C1=O	-24%[57.1 µM]	-1%	.	-1%	-2%	-12	.	.
Cc1ccc(NC(=O)CSc2ncc3ccccn23)cc1C	12%	9%	-3%	9.5µM*	-3%	-4	?	-18%
[Cd+2].[Cl-].[Cl-]	.	.	3%	.	.	.	.	.
Cc1c(N=Cc2ccc(O)c(Br)c2)cccc1[N+](=O)[O-]	-1%	8%	-4%	27µM*	-9%	-11	?	?
Cc1ccc(NC(=O)C2=C(c3ccccc3)S(=O)(=O)CCS2(=O)=O)cc1	22µM*	1%	3%	?	-7%	-14	-25%	?
O=c1c2ccccc2[se]n1-c1ccccc1	-17%[11.6 µM]	79µM*	11%	4.8µM*	-2%	-91*	.	.
Clc1ccc(COc2ccccn2)cc1Cl	5%	5%	-2%	17µM*	4%	-5	12µM*	27µM*
CC(=O)Nc1ccc(NC(=O)Cn2nc([N+](=O)[O-])c(Br)c2C)cc1	-5%	-3%	3%	12µM*	-4%	-5	19µM*	30µM*
CCn1cc2nc(SCc3cccc(C(F)(F)F)c3)n(Cc3ccc(OC)cc3)c(=O)c2n1	.	?	3%	.	-6%	.	.	.
Cc1ccc(/C=C2\C(=O)NC(=O)N(Cc3ccccc3Cl)C2=O)o1	?	?	1%	5%	-5%	?	.	.
CCOc1cncc(/C=C/CCNC)c1	.	.	3%	.	.	.	.	.
CC(=O)N1CCN(c2ccc(OC[C@@H]3CO[C@@](Cn4ccnc4)(c4ccc(Cl)cc4Cl)O3)cc2)CC1	.	2%	16%[21 µM]	.	.	.	.	.
CCOC(=O)Cn1c(=N)n(CCOc2cccc(C)c2)c2ccccc21	1%	-1%	8%	13µM*	-3%	-3	11µM*	13µM*
O=C(Cc1cccc(C(F)(F)F)c1)Nc1ccc(S(=O)(=O)N2CCCC2)cc1	-5%	-1%	1%	?	-9%	-1	?	?
CC(C)C(O)(C(=O)OC[C@@H]1CC[N+]2([O-])CCCC12)C(C)O (some centres undefined)	.	.	0%	.	.	.	.	.
Cc1ccc(N2C(=O)NC(=O)/C(=C/c3ccc(-c4ccc(C(=O)O)c(Cl)c4)o3)C2=O)cc1	?	?	20µM*	27%	-19%	?	.	.
Cc1nnc(Sc2cc(NCCO)c([N+](=O)[O-])c3nonc23)s1	-24%[11.6 µM]	40µM*	2%	5.4µM*	2%	-18	1.3µM*	1.5µM*
CC(C)CCNC(=O)CNC(=O)[C@@H](C)NC(=O)[C@@H](N)Cc1ccc(O)cc1	.	.	9%	.	.	.	.	.
SMILES	WRN helicase inh	FEN1 inhibitor	TDP1 block	Tb PFK inh-1	Tb PGK inh	PI5P4K alpha inh	TbPFK ATP	Tb PFK inh-2
FC(F)(F)c1cccc(N2CCNCC2)c1	.	.	-2%	-11%	.	.	.	.
COc1ccc(NC2=NC(C)(C)CS2)cc1	-3%	-4%	3%	-15%	0%	-1	.	.
NC(=O)CNC(=O)[C@H](Cc1ccccc1)NC(=O)[C@H](CCCN=C(N)N)NC(=O)[C@@H](N)Cc1ccc(O)cc1	.	.	4%	.	.	.	.	.
O=C1C(=O)c2ccccc2-c2ccccc21	-30%	-17%	3%	6%	?	-5	.	.
COC(=O)Oc1nsnc1N1CCOCC1	-7%	2%	0%	27µM*	-10%	.	?	?
O=C(Cl)/C=C/C(=O)Cl	.	.	3%	.	.	.	.	.
CCC(C)C(=O)OC1C[C@@]2(C)C(c3ccoc3)OC(=O)CC23OC2(C)OC34C(OC(=O)C(C)C)[C@]3(O)C(OC(=O)C5(C)OC5C)[C@]5(C)CC3(O)[C@](C)(C5CC(=O)OC)C14O2 (some centres undefined)	.	.	1%	.	.	.	.	.
O=C1C=C(NCc2ccc(Cl)c(Cl)c2)C2(CCCCC2)O1	-3%	-10%	-6%	17µM*	-5%	6	6µM*	24µM*
O=c1c2ccccc2nc(/C=C\c2ccccc2[N+](=O)[O-])n1-c1ccccc1O	-28%	?	7%	17%	7%	-2	.	.
O=S1(=O)N(Cc2ccccc2)CCCN1Cc1cccc(Cl)c1	.	-12%	.	.	13%	.	.	.
NC(=S)NNc1ccc(Cl)c(Cl)c1	4%	9%	9%	19µM*	i	-11	4.8µM*	12µM*
CCCCOc1ccc(C(C)=O)cc1Cc1c(O)[nH]c(=S)[nH]c1=O	5%	20%	.	-1%	i	-14	.	.
O=Cc1ccc2c(c1)OCO2	.	.	18%	.	.	.	.	.
O=[N+]([O-])c1ccc(NCc2ccc3c(c2)OCO3)cc1	-7%	-10%	5%	6µM*	-9%	4	4.8µM*	12µM*
COP(N)(=O)SC (centres undefined)	.	.	8%[56.1 µM]	.	.	.	.	.
O=C(/C=C/c1ccc(S(=O)(=O)NCc2ccco2)cc1)NCc1cccc(Cl)c1	-27%	-15%	8%	27µM*	i	-19	21µM*	27µM*
